Structures can show the parent of a compound that is named as a salt.
These molecules were tested on Saccharomyces cerevisiae BY4741 SeMeCo community (assay: z-score of subpopulation abundance vs DMSO median, subpopulation auxotrophic for H; higher = larger share of this subpopulation than in DMSO controls). Conditions: 10 µM; 24 h; SM minimal medium; subpopulation (auxotrophy): H.
In short: (§1)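 Subpopulation abundance was reported as a z-score against the median of vehicle wells. The Saccharomyces cerevisiae BY4741 community, carrying four plasmids that each restored one auxotrophy and encoded a distinct fluorescent protein, was grown 24 h in minimal SM medium in 384-well plates holding library drugs at 10 µM final. Cells were paraformaldehyde-fixed and imaged by automated confocal microscopy, with single-auxotroph fluorescent strains used for thresholds and autofluorescence correction.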

| SMILES | z-score of subpopulation abundance |
| --- | --- |
| Nc1c(CC(=O)O)cccc1C(=O)c1ccccc1 [Amfenac Sodium Monohydrate] | -0.38 |
| CN1CCN(c2c(F)cc3c(=O)c(C(=O)O)cn4c3c2OCN4C)CC1 [Marbofloxacin] | -1.41 |
| CN1CCOC(c2ccccc2)c2ccccc2C1 (stereo not given) [Nefopam HCl] | -0.62 |
| COc1ccc(C(C)=O)c(O)c1 [Paeonol] | 0.01 |
| Cc1ccc2c(Cl)cc(Cl)c(O)c2n1 [Chlorquinaldol] | 9.18 |
| CN(C)CCC=C1c2ccccc2C=Cc2ccccc21 [Cyclobenzaprine HCl] | -0.68 |
| CCNC(=O)[C@@H]1CCCN1C(=O)[C@H](CCCNC(=N)N)NC(=O)[C@H](CC(C)C)NC(=O)[C@@H](CC(C)C)NC(=O)[C@H](Cc1ccc(O)cc1)NC(=O)[C@H](CO)NC(=O)[C@H](Cc1c[nH]c2ccccc12)NC(=O)[C@H](Cc1c[nH]cn1)NC(=O)[C@@H]1CCC(=O)N1 [Leuprolide Acetate] | 0.67 |
| COc1cc(NS(=O)(=O)c2ccc(N)cc2)nc(OC)n1 [SulfadiMethoxine sodium] | -0.13 |
| Cc1cc(-c2ccc(/N=N/c3ccc4c(S(=O)(=O)O)cc(S(=O)(=O)O)c(N)c4c3O)c(C)c2)ccc1/N=N/c1ccc2c(S(=O)(=O)O)cc(S(=O)(=O)O)c(N)c2c1O [Evans Blue] | 4.9 |
| NC[C@H]1O[C@H](O[C@H]2[C@H](O)[C@@H](O[C@H]3O[C@H](CO)[C@@H](O)[C@H](N)[C@H]3O)[C@H](N)C[C@@H]2N)[C@H](N)C[C@@H]1O [Tobramycin] | -1.81 |
| CCc1cccc2c3c([nH]c12)C(CC)(CC(=O)O)OCC3 (stereo not given) [Etodolac] | -0.66 |
| CO[C@H]1C[C@@H]2CC[C@@H](C)[C@@](O)(O2)C(=O)C(=O)N2CCCC[C@H]2C(=O)O[C@H]([C@H](C)C[C@@H]2CC[C@@H](OP(C)(C)=O)[C@H](OC)C2)CC(=O)[C@H](C)/C=C(\C)[C@@H](O)[C@@H](OC)C(=O)[C@H](C)C[C@H](C)/C=C/C=C/C=C/1C [Ridaforolimus (Deforolimus, MK-8669)] | 15.9 |
| CC1=CC[C@@](O)(C(C)C)CC1 [Terpinen-4-ol] | -0.04 |
| CC[N+](CC)(CC)CCOc1cccc(OCC[N+](CC)(CC)CC)c1OCC[N+](CC)(CC)CC [Gallamine Triethiodide] | -0.16 |
| CN1[C@@H](CC(=O)c2ccccc2)CCC[C@H]1C[C@H](O)c1ccccc1 [Lobeline hydrochloride] | -0.65 |
| CCC(C)n1ncn(-c2ccc(N3CCN(c4ccc(OCC5COC(Cn6cncn6)(c6ccc(Cl)cc6Cl)O5)cc4)CC3)cc2)c1=O (stereo not given) [Itraconazole] | 18.3 |
| OC[C@H]1O[C@H](OCC2O[C@@H](O)[C@H](O)[C@@H](O)[C@@H]2O)[C@H](O)[C@@H](O)[C@H]1O (stereo not given in full) [Melibiose] | -0.36 |
| COc1ccc(C(Cl)=C(c2ccc(OC)cc2)c2ccc(OC)cc2)cc1 [Chlorotrianisene] | 1.21 |
| CC(=O)O[C@]1(C(C)=O)CC[C@H]2[C@@H]3C[C@H](C)C4=CC(=O)CC[C@]4(C)[C@H]3CC[C@@]21C [Medroxyprogesterone acetate] | 0.12 |
| Cc1onc(-c2c(Cl)cccc2Cl)c1C(=O)N[C@@H]1C(=O)N2[C@@H]1SC(C)(C)[C@@H]2C(=O)O [Dicloxacillin Sodium] | 0.19 |
| CN1CCC(=C2c3ccccc3CCc3sccc32)CC1 [Pizotifen Malate] | -0.02 |
| Cc1c(OCC(F)(F)F)ccnc1C[S@@+]([O-])c1nc2ccccc2[nH]1 [Dexlansoprazole] | 1.18 |
| Cc1nc(C)c(Cl)c(O)c1Cl [Clopidol] | 0.6 |
| O=C(CCCN1CCN(c2ccccn2)CC1)c1ccc(F)cc1 [Azaperone] | -0.28 |
| COc1ccc(C(=O)NCc2ccc(OCCN(C)C)cc2)cc1OC [Itopride hydrochloride] | -0.37 |
| CSCC1CN(/N=C/c2ccc([N+](=O)[O-])o2)C(=O)O1 (stereo not given) [Nifuratel] | 5.51 |

Each molecule was assayed on Saccharomyces cerevisiae BY4741 SeMeCo community (assay: z-score of subpopulation abundance vs DMSO median, subpopulation auxotrophic for LU; higher = larger share of this subpopulation than in DMSO controls). Conditions: 10 µM; 24 h; SM minimal medium; subpopulation (auxotrophy): LU.
In short: as §1

| SMILES | z-score of subpopulation abundance |
| --- | --- |
| CC(C(=O)O)c1ccc(C(=O)c2cccs2)cc1 (stereo not given) [Suprofen] | -0.41 |
| COc1cccc2c1C(=O)c1c(O)c3c(c(O)c1C2=O)C[C@@](O)(C(=O)CO)C[C@@H]3O[C@H]1C[C@H](N)[C@H](O[C@@H]2CCCCO2)[C@H](C)O1 [Pirarubicin] | 4.15 |
| N=C(N)NC(=N)N1CCOCC1 [Moroxydine HCl] | 0.31 |
| Nc1c(CC(=O)O)cccc1C(=O)c1ccccc1 [Amfenac Sodium Monohydrate] | -0.63 |
| CN1CCN(c2c(F)cc3c(=O)c(C(=O)O)cn4c3c2OCN4C)CC1 [Marbofloxacin] | 0.12 |
| CN1CCOC(c2ccccc2)c2ccccc2C1 (stereo not given) [Nefopam HCl] | 0.08 |
| COc1ccc(C(C)=O)c(O)c1 [Paeonol] | 0.12 |
| Cc1ccc2c(Cl)cc(Cl)c(O)c2n1 [Chlorquinaldol] | -2.2 |
| NC[C@@H]1O[C@H](O[C@H]2[C@@H](O)[C@H](O[C@@H]3[C@@H](O)[C@H](N)C[C@H](N)[C@H]3O[C@H]3O[C@H](CO)[C@@H](O)[C@H](O)[C@H]3N)O[C@@H]2CO)[C@H](N)[C@@H](O)[C@@H]1O [Paromomycin Sulfate] | -0.04 |
| CN(C)CCC=C1c2ccccc2C=Cc2ccccc21 [Cyclobenzaprine HCl] | -0.04 |
| CCNC(=O)[C@@H]1CCCN1C(=O)[C@H](CCCNC(=N)N)NC(=O)[C@H](CC(C)C)NC(=O)[C@@H](CC(C)C)NC(=O)[C@H](Cc1ccc(O)cc1)NC(=O)[C@H](CO)NC(=O)[C@H](Cc1c[nH]c2ccccc12)NC(=O)[C@H](Cc1c[nH]cn1)NC(=O)[C@@H]1CCC(=O)N1 [Leuprolide Acetate] | -0.03 |
| COc1cc(NS(=O)(=O)c2ccc(N)cc2)nc(OC)n1 [SulfadiMethoxine sodium] | -0.82 |
| CCN1CCN(c2cc3c(cc2F)c(=O)c(C(=O)O)cn3C2CC2)CC1 [Enrofloxacin] | -0.21 |
| O=C1CN(/N=C/c2ccc(-c3ccc([N+](=O)[O-])cc3)o2)C(=O)N1 [Dantrolene sodium] | -2.49 |
| Cc1cc(-c2ccc(/N=N/c3ccc4c(S(=O)(=O)O)cc(S(=O)(=O)O)c(N)c4c3O)c(C)c2)ccc1/N=N/c1ccc2c(S(=O)(=O)O)cc(S(=O)(=O)O)c(N)c2c1O [Evans Blue] | 4.41 |
| NC[C@H]1O[C@H](O[C@H]2[C@H](O)[C@@H](O[C@H]3O[C@H](CO)[C@@H](O)[C@H](N)[C@H]3O)[C@H](N)C[C@@H]2N)[C@H](N)C[C@@H]1O [Tobramycin] | -0.02 |
| CCc1cccc2c3c([nH]c12)C(CC)(CC(=O)O)OCC3 (stereo not given) [Etodolac] | 0.31 |

| SMILES | z-score of subpopulation abundance |
| --- | --- |
| CO[C@H]1C[C@@H]2CC[C@@H](C)[C@@](O)(O2)C(=O)C(=O)N2CCCC[C@H]2C(=O)O[C@H]([C@H](C)C[C@@H]2CC[C@@H](OP(C)(C)=O)[C@H](OC)C2)CC(=O)[C@H](C)/C=C(\C)[C@@H](O)[C@@H](OC)C(=O)[C@H](C)C[C@H](C)/C=C/C=C/C=C/1C [Ridaforolimus (Deforolimus, MK-8669)] | 5.01 |
| CC1=CC[C@@](O)(C(C)C)CC1 [Terpinen-4-ol] | 0.74 |
| CC[C@@H]1/C=C(\C)C[C@H](C)C[C@H](OC)[C@H]2O[C@@](O)(C(=O)C(=O)N3CCCC[C@H]3C(=O)O[C@H](/C(C)=C/[C@@H]3CC[C@H](Cl)[C@H](OC)C3)[C@H](C)[C@@H](O)CC1=O)[C@H](C)C[C@@H]2OC [Pimecrolimus] | -0.41 |
| CC[N+](CC)(CC)CCOc1cccc(OCC[N+](CC)(CC)CC)c1OCC[N+](CC)(CC)CC [Gallamine Triethiodide] | 0.16 |
| CN1[C@@H](CC(=O)c2ccccc2)CCC[C@H]1C[C@H](O)c1ccccc1 [Lobeline hydrochloride] | -0.23 |
| CCC(C)n1ncn(-c2ccc(N3CCN(c4ccc(OCC5COC(Cn6cncn6)(c6ccc(Cl)cc6Cl)O5)cc4)CC3)cc2)c1=O (stereo not given) [Itraconazole] | -0.44 |
| OC[C@H]1O[C@H](OCC2O[C@@H](O)[C@H](O)[C@@H](O)[C@@H]2O)[C@H](O)[C@@H](O)[C@H]1O (stereo not given in full) [Melibiose] | 0.81 |
| C[N+](C)(C)CCO.[Cl-] [Choline Chloride] | 0.54 |
| COc1ccc(C(Cl)=C(c2ccc(OC)cc2)c2ccc(OC)cc2)cc1 [Chlorotrianisene] | 0.41 |
| COC(=O)C1=C(C#N)NC(C)=C(C(=O)OC(C)C)C1c1cccc([N+](=O)[O-])c1 (stereo not given) [Nilvadipine] | -1.37 |
| CC(=O)O[C@]1(C(C)=O)CC[C@H]2[C@@H]3C[C@H](C)C4=CC(=O)CC[C@]4(C)[C@H]3CC[C@@]21C [Medroxyprogesterone acetate] | 0.01 |
| O=C(c1ccc(F)cc1)C1CCN(CCn2c(=O)[nH]c3ccccc3c2=O)CC1 [Ketanserin] | -0.66 |
| Cc1onc(-c2c(Cl)cccc2Cl)c1C(=O)N[C@@H]1C(=O)N2[C@@H]1SC(C)(C)[C@@H]2C(=O)O [Dicloxacillin Sodium] | 0.85 |
| C(=C\c1ccccc1)/CN1CCN(C(c2ccccc2)c2ccccc2)CC1 [Cinnarizine] | 1.38 |
| C=CC[N+]1([C@H]2C[C@H]3[C@@H]4CC[C@H]5C[C@H](O)[C@@H](N6CCOCC6)C[C@]5(C)[C@H]4CC[C@]3(C)[C@H]2OC(C)=O)CCCC1 [Rocuronium Bromide] | -0.06 |
| CCn1cc(C(=O)O)c(=O)c2cc(F)c(N3CCNCC3)cc21 [Norfloxacin] | -0.24 |
| CN1CCC(=C2c3ccccc3CCc3sccc32)CC1 [Pizotifen Malate] | 0.03 |

From the supplement of paper PMC8975748
